Test system: Plasmodium falciparum Sir2 (PF13_0152, Sir2A)
Assay: pfSir2 binders on small-molecule microarrays, primary screen, biochemical, small-molecule microarray, 635 nm fluorescence (AID 1098);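 further: score merges spot fluorescence intensity with its signal-to-noise ratio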
Conditions: small-molecule microarray binding, fluorescence 635 nm; higher = more signal

| Structure (SMILES) | composite z-score |
| --- | --- |
| COCCOC(=O)N1C(=O)[C@@]2(c3cc(C#CCC(C(=O)OC)C(=O)OC)ccc31)[C@H](C(=O)NC[C@H](O)c1ccccc1)[C@H]1C(=O)O[C@H](c3ccccc3)[C@H](c3ccccc3)N1[C@@H]2c1ccc(O)cc1 | 1.17 |
| Cc1cccc([C@H]2C[C@H]3C(Br)=C[C@@H]2C(=O)[C@]32CO2)c1 | -0.256 |
| C=CCC(OC(C)=O)[C@@H]1[C@@H](N(Cc2ccc(-c3cccc(C(F)(F)F)c3)o2)C(=O)c2cccc3ccccc23)c2cc(OCCCO)ccc2N1C(=O)Cc1ccc(OC)cc1 (some centres not stated) | 0.727 |
| CC(C)C[C@@H]1NC(=O)[C@@]23C(=O)N[C@@H](Cc4ccccc4)C2[C@H](C)[C@@]2(C)O[C@H]2C3/C=C/C/C=C\CNC(=O)[C@@H](C)NC1=O (some centres not stated) | 1.72 |
| CCOC(=O)C1=CCN(S(=O)(=O)c2ccc(C)cc2)C1c1ccccc1 (configuration not stated) | 0.494 |
| COCCOC(=O)N1C(=O)[C@@]2(c3ccccc31)[C@H](c1ccccc1OCCO)N1[C@H](c3ccccc3)[C@H](c3ccccc3)OC(=O)[C@H]1[C@@H]2C(N)=O | 1.28 |
| C=C(COC)C(=O)CC[C@@H](OC(=O)c1cccnc1)c1ccccc1OCCO | 1.4 |

From PubChem BioAssay
